The source of these data is PubChem BioAssay (EPA / NIEHS).

Inconclusive results are not listed. Calls of active or inactive are those of the source. Rule for the calls: active = hit-call score of the fitted dose curve at least 0.9, where 1 is the maximum; inconclusive = response in the unintended direction; inactive = score below 0.9.

Chain of THRB (gene 7068) (P10828 whole entry, looked up, the tested form may be a part): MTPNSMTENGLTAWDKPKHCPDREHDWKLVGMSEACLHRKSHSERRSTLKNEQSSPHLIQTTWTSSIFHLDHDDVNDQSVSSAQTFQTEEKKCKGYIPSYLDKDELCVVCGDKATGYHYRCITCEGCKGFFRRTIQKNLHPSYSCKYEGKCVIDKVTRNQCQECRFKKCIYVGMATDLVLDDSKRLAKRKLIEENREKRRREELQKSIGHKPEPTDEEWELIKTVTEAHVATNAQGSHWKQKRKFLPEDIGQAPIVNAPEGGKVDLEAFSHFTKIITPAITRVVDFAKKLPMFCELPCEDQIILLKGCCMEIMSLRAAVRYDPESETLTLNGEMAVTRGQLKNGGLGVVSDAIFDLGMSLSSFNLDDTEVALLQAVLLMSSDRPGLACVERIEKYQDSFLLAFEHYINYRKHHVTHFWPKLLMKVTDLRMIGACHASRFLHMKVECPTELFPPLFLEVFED

The assay has as its target THRB (gene 7068) (UniProt P10828). Kind of assay: TOX21_TRB_BLA_Antagonist_Followup_ratio: Tox21 Thyroid Hormone Receptor beta Antagonism Beta-lactamase (BLA) Follow-Up Assay, Ratio (AID 2283958). The source says:
The GeneBLAzer TRb-UAS-bla HEK293T assay kit for human TRb (ThermoFisherScientific Catalog No. K1684) was used as a secondary assay for specificity (TRb-bla).This assay contained the ligand-binding domain (LBD) of the human TRb fused to the DNA-binding domain of GAL4 stably integrated in the GeneBLAzer UAS-bla HEK293Tcell line. The reporter gene, b-lactamase, is under the transcriptional control of a UAS that binds the GAL4 DNA-binding domain. A cell viability assay was run in parallel for these cells as well using the CellTiter-Glo viability assay kit.TOX21_TRB_BLA_Antagonist_Followup_ratio is an assay readout measuring reporter gene via receptor activity and designed using inducible reporter (beta lactamase induction) detected with GAL4 b-lactamase reporter gene. The signal is derived from the ratio of cleaved (ch2) to uncleaved (ch1) reporter gene substrate used as the measure of target activity.Data from the assay component TOX21_TRB_BLA_Antagonist_Followup_ratio was analyzed into 1 assay endpoint. This assay endpoint, TOX21_TRB_BLA_Antagonist_Followup_ratio, was analyzed in the positive analysis fitting direction relative to DMSO as the negative control and baseline of activity. Using a type of inducible reporter, loss-of-signal activity can be used to understand changes in the reporter gene as they relate to the gene THRB. Furthermore, this assay endpoint can be referred to as a primary readout, because this assay has produced multiple assay endpoints and this ratio serves a reporter gene function to understand target activity. To generalize the intended target to other relatable targets, this assay endpoint is annotated to the nuclear receptor intended target family, where the subfamily is non-steroidal.
Cell Media Required: Growth (90% DMEM/F-12, 10% Fetal Bovine Calf Serum, 100U/ml Penicillin, 100 ug/ml Streptomycin), Assay (10ng/mL sodium selenite, 10 ug/mL humanapo-transferrin, 10 uM ethanolamine, 10 ug/mL insulin, 500 ug/mL bovine serum albumin (BSA))Assay Protocol: TRb-bla cells were dispensed at 3,000 cells/well in 5 uL of the assay medium containing phenol red-free DMEM with 2% charcoal-stripped FBS in 1,536-well black-wall/clear-bottom plates using an FRD. After 5-h incubation at 37C/5% CO2 for cell attachment to the well bottom, 23nL of follow-up compounds dissolved in DMSO, 11 concentrations in triplicate, and the positive control (T3; agonist format) were transferred to the assay plates using a Pintool station. The assay plates were incubated at 37C/5% CO2 for 18h. One microliter LiveBLAzer FRET-B/G CCF4-AM substrate was added to each well using an FRD. After 2-h incubation at room temperature, the fluorescence intensity was measured using an Envision plate reader. Data were expressed as the ratio of 460:530nm. The cytotoxicity of the compounds was measured in the same plates by adding 4 uL of CellTiter-Glo reagent to each well and incubating the plates at room temperature for 30 min. The luminescence intensity was measured using a ViewLux plate reader.For the luciferase reporter gene assay, 5 uL/well (agonist format) and 4 uL/well (antagonist format) ONE-Glo reagent (Promega Corporation) was added using an FRD and after 30-min incubation at room temperature, the luminescence intensity was measured using a ViewLux plate reader. Data were expressed as relative fluorescence units (cell viability assay) and relative luminescence units (luciferase reporter assay).
Turning to `COc1cc(NCc2ccc3nc(N)nc(N)c3c2C)cc(OC)c1OC`, the outcome was inactive.

Take `CN1CCCC(CC2c3ccccc3Sc3ccccc32)C1` (stereo unspecified): the result was inactive. With `C/C=C1/C(=O)C[C@H]2[C@@H]3CCC4=CC(=O)CC[C@]4(C)[C@H]3CC[C@]12C`, the outcome was inactive. A word on the AC50: it is the concentration giving half of the maximal activity seen. Turning to `Cc1ccc(Nc2nccc(N(C)c3ccc4c(C)n(C)nc4c3)n2)cc1S(N)(=O)=O`, the AC50 was 14.7 µM (active). For `NNc1nnc(Cc2ccncc2)c2ccccc12`, the result was inactive. Still for that read-out and setting: the result for `C#C[C@]1(O)CC[C@H]2[C@@H]3CCC4=C(CCC(=O)C4)[C@H]3CC[C@@]21C` reads “inactive”. In the case of `CC(=O)O[C@@]12CO[C@@H]1C[C@H](O)[C@@]1(C)C(=O)[C@H](O)C3=C(C)[C@@H](OC(=O)[C@H](O)[C@@H](NC(=O)OC(C)(C)C)c4ccccc4)C[C@@](O)([C@@H](OC(=O)c4ccccc4)[C@H]21)C3(C)C`, the outcome was inactive. Regarding `Cc1nc2ccc(CN(C)c3ccc(C(=O)N[C@@H](CCC(=O)O)C(=O)O)s3)cc2c(=O)[nH]1`, the result was inactive. On the same count and under the same terms, the result for `COc1ccc2c(c1)N(C[C@H](C)CN(C)C)c1ccccc1S2` reads “inactive”. The same measure, in the same setting: the entry for `O=C1c2ccccc2-c2n[nH]c3cccc1c23` is “inactive”. In the case of `CCCCCCC[N+](CC)(CC)CCCCc1ccc(Cl)cc1`, the outcome was inactive. On the same count and under the same terms, the entry for `O=c1[nH]c(=O)n([C@H]2C[C@H](O)[C@@H](CO)O2)cc1C(F)(F)F` is “inactive”. With `O=C1OC(OC(=O)c2cccnc2Nc2cccc(C(F)(F)F)c2)c2ccccc21` (stereo unspecified), the outcome was inactive.

Consider `O=C(O)c1cccnc1Nc1cccc(C(F)(F)F)c1`, for which the outcome was inactive. In the case of `COC(=O)Nc1nc2ccc(S(=O)c3ccccc3)cc2[nH]1` (stereo unspecified), the result was inactive.

In the case of `CC(=O)OCC(=O)[C@H]1CC[C@H]2[C@@H]3CCC4=CC(=O)CC[C@]4(C)[C@H]3CC[C@]12C`, the result was inactive.
